Records with an inconclusive call do not appear. Activity calls are given as the source filed them. Calls come from the whole dose curve; as a rule, active = well fitted inhibition curve with a large enough effect; inconclusive = small, poorly fitted or top-dose-only effect; inactive = no such curve, though single readings can be large or run the other way.
Molecular target: Retinal dehydrogenase 2 (Homo sapiens) (UniProt O94788)
Test: qHTS for Inhibitors of the Aldehyde Dehydrogenase Family (ALDH1A2) Confirmation screens (AID 2061314); note: nearly all actives have a fitted effect of over 65% in size; note: potency is the fitted concentration of half-maximal effect; for activity, negative = inhibition: % is set by controls: 0 for no effect and ±100 for the full control effect
Conditions: ALDH1A2 enzyme inhibition qHTS confirmation; series mostly up to 45.9 µM; activity, negative = inhibition: at the top concentration

Row | SMILES | Potency | activity, negative = inhibition | outcome
1 | CC(C)(C)OC(=O)N1CCN(c2ccc(NCc3ccc(-c4ccc(C#N)cc4)o3)nc2)CC1 | 25.1 µM (active) |  | 
2 | CC(C)(C)OC(=O)N1CCC(c2ccc(NCc3ccc(-c4ccc(C#N)cc4)o3)cc2)CC1 | 8.91 µM (active) |  | 
3 | O=C(O)CN(CCOCCOCCN(CC(=O)O)CC(=O)O)CC(=O)O |  | -8.03% (inactive) | 
4 | CN1Cc2sccc2C(c2ccc(O)c(O)c2)C1 (stereo not drawn) |  |  | inactive
5 | CC(C)(C)OC(=O)N1CCN(c2cnc(NCc3ccc(-c4ccc(C#N)cc4)o3)cn2)CC1 | 1.79 µM (active) |  | 
6 | O=C1CCc2cc(OCCCCc3nnnn3C3CCCCC3)ccc2N1 | 7.94 µM (active) |  | 
7 | O=C(O)/C=C/c1ccc(O)c(O)c1 |  | 1.06% (inactive) | 

Molecular target: Retinaldehyde dehydrogenase 3 (Homo sapiens) (UniProt P47895)
Test: qHTS for Inhibitors of the Aldehyde Dehydrogenase Family (ALDH1A3) Primary screen (AID 2061315);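 note: plate controls were DMSO vehicle for no effect and reference inhibitor for full effect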
Conditions: ALDH inhibition qHTS; series mostly up to 56 µM; activity change, negative = inhibition: at the top concentration

Row | SMILES | activity change, negative = inhibition
8 | CC(C)(C)OC(=O)N1CCN(c2ccc(NCc3ccc(-c4ccc(C#N)cc4)o3)nc2)CC1 | -9.28% (inactive)
9 | CCN(CC)CCCC(C)Nc1ccnc2cc(Cl)ccc12 (stereo not drawn) | 6.44% [at 11.2 µM] (inactive)
10 | CC(C)(C)OC(=O)N1CCC(c2ccc(NCc3ccc(-c4ccc(C#N)cc4)o3)cc2)CC1 | 65.6% (inactive)
11 | Clc1ccc2c(c1)C(N1CCNCC1)=Nc1ccccc1O2 | 3.12% (inactive)
12 | CC(C)c1c(C(=O)Nc2ccccc2)c(-c2ccccc2)c(-c2ccc(F)cc2)n1CC[C@@H](O)C[C@@H](O)CC(=O)O | 17.4% [at 16.9 µM] (inactive)
13 | Cc1ccc(-c2cc(C(F)(F)F)nn2-c2ccc(S(N)(=O)=O)cc2)cc1 | 28% (inactive)
14 | CC(C)(C)OC(=O)N1CCN(c2cnc(NCc3ccc(-c4ccc(C#N)cc4)o3)cn2)CC1 | -1.26% (inactive)
15 | CC(=O)O[C@]1(C(C)=O)CC[C@H]2[C@@H]3C=C(Cl)C4=CC(=O)[C@@H]5C[C@@H]5[C@]4(C)[C@H]3CC[C@@]21C | 0.141% (inactive)
16 | CC(C)(C)OC(=O)N1CCN(c2ccc(NCc3ccc(-c4ccc(C#N)cc4)o3)cn2)CC1 | 29.6% (inactive)

Molecular target: Aldehyde dehydrogenase 1A1 (Homo sapiens) (UniProt P00352)
Test: qHTS for Inhibitors of the Aldehyde Dehydrogenase Family (ALDH1A1) Confirmatory screens (AID 2061316); note: nearly all actives have a fitted effect of over 65% in size; note: potency is the fitted concentration of half-maximal effect; for activity change, negative = inhibition: % is set by controls: 0 for no effect and ±100 for the full control effect
Conditions: ALDH inhibition qHTS; series mostly up to 47.3 µM; activity change, negative = inhibition: at the top concentration

Row | SMILES | Potency | activity change, negative = inhibition
17 | CC(C)(C)OC(=O)N1CCN(c2ccc(NCc3ccc(-c4ccc(C#N)cc4)o3)nc2)CC1 | 7.12 µM (active) | 
18 | CC(C)(C)OC(=O)N1CCC(c2ccc(NCc3ccc(-c4ccc(C#N)cc4)o3)cc2)CC1 | 12.7 µM (active) | 
19 | O=C(O)CN(CCOCCOCCN(CC(=O)O)CC(=O)O)CC(=O)O |  | -14% (inactive)
20 | Cc1ccc(S(=O)(=O)NC(=O)NN2CCCCCC2)cc1 |  | -8.57% (inactive)
21 | CC(C)(C)OC(=O)N1CCN(c2cnc(NCc3ccc(-c4ccc(C#N)cc4)o3)cn2)CC1 | 4.49 µM (active) | 
22 | CC(C)(C)OC(=O)N1CCN(c2ccc(NCc3ccc(-c4ccc(C#N)cc4)o3)cn2)CC1 | 2.25 µM (active) | 
23 | O=C(O)/C=C/c1ccc(O)c(O)c1 |  | -12.4% (inactive)

Source: PubChem BioAssay (NCATS)
